# Screening results (PubChem)
# Dicer processing = human Dicer pre-microRNA cleavage inhibition; hit rate 6% among 47,000; cat-ELCCA pre-miR-21 Dicer processing, chemiluminescence; stronger effect = higher value; z-score at 25 µM; Q9UPY3; AID 1347074; in the data active = z-score above about 3, passing the limit was not always enough;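 also: plate controls were vehicle for no effect and no enzyme for full effect; higher signal means more uncleaved substrate so more Dicer inhibition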
# Numbers without * were called inactive. The entries come from a sample that favours hits as a whole.
SMILES,Dicer processing
O=C1C=C(NC2Cc3ccccc3C2)CC(c2ccccc2)C1 (stereo not given),-0.9
CSCC[C@H](NC(=O)OC(C)(C)C)C(=O)OCc1ccc(CC(=O)O)cc1,3*
CCOC(=O)C1=C(C)NC2=C(C(=O)c3ccccc32)C1c1ccc(OC)cc1 (stereo not given),3.3*
COC(=O)CN(c1cccc2ccccc12)S(C)(=O)=O,-0.72
Cc1nnc2c3c4c(sc3ncn12)CCCC4,0.82
CC(C)(C)c1ccc(N=C(C#N)C2=C(O)c3ccccc3C2=O)cc1,3.1*
CCOc1ccc(-c2nc(-c3ccc(Cl)cc3)no2)cc1OCC,3.6*
O=C(Cn1c2c(c(=O)n3ncnc13)CCC2)N/N=C/c1ccc([N+](=O)[O-])cc1,-0.76
COCCn1c(-c2ccccc2)nc(=S)c2c1CC(C)(C)OC2,-0.39
COc1ccc(CN2CCN(Cc3ccc(SC)cc3)CC2)cc1OC,1.4
O=C(CSc1nnc2ccccn12)Nc1ccc(Cl)cc1,0.1
COc1ccc(NC(C)=O)cc1Cl,-1.2
Cc1cccnc1Nc1nc(-c2cccnc2)cs1,1.2
CN(C)S(=O)(=O)N(CC(=O)NCc1ccccn1)c1ccccc1,-1.8
CCOC(=O)c1c(NC(=O)CN2CCCCC2)sc2c1CCCC2=O,1.4
Cc1nn(S(=O)(=O)c2ccc(Cl)cc2)c(C)c1Sc1ccc(C(F)(F)F)cn1,-0.26
COc1ccc(C(C)C)cc1S(=O)(=O)Nc1ccc(Cl)cn1,0.52
O=c1c2c(nc(NCCCO)n1Cc1ccccc1)-c1ccccc1CC21CCCC1,2.3
CCC(=O)Oc1ccc2c(=O)c(Oc3ccccc3Br)coc2c1,4.3*
N#Cc1c(NC(=O)C(=O)c2c[nH]c3ccccc23)sc2c1CCCC2,4.6*
COC(=O)c1c(C)oc(C)c1S(=O)(=O)N1CCCc2ccccc21,-0.96
Cc1ccc(C2Nc3c(C)ccc(C(=O)O)c3C3C=CCC32)cc1 (stereo not given),3.3*
COC(=O)c1cccc(CN2C(=O)CSC2=O)c1,0.97
C/C(=N\NC(=O)N/N=C(\C)c1ccc(C)cc1)c1ccc(C)cc1,0.66
COc1ccc(C2CC(=O)C3=C(C2)Nc2ccccc2NC3c2cccc(Br)c2)cc1 (stereo not given),2
SMILES,Dicer processing
CC(C)CNC(=O)Cn1cnc2c1c(=O)n(C)c(=O)n2C,0.1
COc1ccc(-c2noc(CSc3nc4ccccc4[nH]3)n2)cc1OC,3.2*
Nc1nc(Nc2ccccc2)sc1C(=O)c1ccc(F)cc1,1.7
O=C(NCc1ccc(-n2cccn2)cc1)c1cnn2c1NC(c1ccco1)CC2C(F)(F)F (stereo not given),1.8
COc1ccccc1N1CCN(C2CCN(S(=O)(=O)c3ccc(Cl)cc3)CC2)CC1,3.6*
O=C(CN1C2=NCCCN2c2ccccc21)c1cccc2ccccc12,1.1
CCOc1ccc(S(=O)(=O)N2CCCN(S(=O)(=O)c3ccc(OCC)cc3)CC2)cc1,0.4
COc1cc(C2SCCS2)cc(Br)c1Oc1ccc(C(F)(F)F)cc1[N+](=O)[O-],-5
CC1(C)CCc2cc(/C=N\NC(=O)c3cccc(Cl)c3Cl)ccc2O1,0.38
COC(=O)C1=C(C)Nc2nc3ccccc3n2C1c1sccc1C (stereo not given),-0.1
c1ccc2c(c1)NC(c1ccc3c(c1)CCO3)n1cccc1-2 (stereo not given),3.4*
OCCn1c(-c2ccc(-c3ccccc3)cc2)cn2c3ccccc3nc12,2.9
COC(=O)Cc1nc(-c2ccccc2)sc1C,1.3
Nc1cc(N)nc(SCCC(=O)O)n1,3.3*
COc1ccc(C2c3c(oc4ccccc4c3=O)C(=O)N2c2ccccn2)cc1OC (stereo not given),1.8
Cc1ccc(-c2nc(=O)c3ccccc3o2)cc1,1.6
O=C1C2ON(c3ccccc3)C(c3cccnc3)C2C(=O)N1c1ccc(F)cc1 (stereo not given),0.56
FC(F)(F)c1ccccc1-c1nnc(-c2sccc2Cl)o1,0.23
Cc1ccc2c(c1)nnc1n[nH]c(=S)n12,-0.58
CSc1nnc2c(n1)OC(C)=Nc1ccc(Br)cc1-2,1.9
CSC(=CC(=O)C(C)(C)C)SC,0.55
Nc1sc(-c2ccccc2)cc1-c1n[nH]c(=S)n1Cc1ccccc1,-8.9
O=C(/N=C1/NC(=O)C(F)(C(F)(F)F)S1)NC1CCCCC1 (stereo not given),2.7
Fc1cccc(Cl)c1CSc1nnc(-c2ccccc2)o1,0.81
Cc1ccc(C2CC(c3cccc(C)c3)n3ncnc3N2)cc1 (stereo not given),-0.36
C=CCOC(=O)C1=C(C)NC2=C(C(=O)CC(C)(C)C2)C1c1ccc(OC(C)=O)cc1 (stereo not given),-0.25
O=C(O)C1CC(=O)N(Cc2ccc(C(F)(F)F)cc2)C1 (stereo not given),1.2
C=CCN1C(=O)C(O)(CC(=O)c2ccccc2)c2ccccc21 (stereo not given),-0.1
CC(=O)OCCNc1nc2c([nH]1)c(=O)n(C)c(=O)n2C,-0.07
O=C1c2ccccc2NC(c2ccc3c(c2)OCO3)N1Cc1ccccc1 (stereo not given),3.4*
